Inconclusive results are not listed. A number with no mark means an inactive call. The source made the active and inactive calls. Calls follow the shape of the dose curve; as a rule, active = well fitted inhibition curve with a large enough effect; inconclusive = small, poorly fitted or top-dose-only effect; inactive = flat fitted curve, though single readings scatter. Where a SMILES comes first, the peptide text is derived from it. [ ]: non-standard residue; d: D form. Ala(indol-2-yl) = N[C@@H](Cc1cc2ccccc2[nH]1)C(=O)O; Aib = CC(C)(N)C(=O)O
% is scaled to controls: 0 for no effect and ±100 for the full control effect; potency is read from the fitted curve at half-maximal effect.

The target of this test is Calcium and integrin-binding protein 1 (Homo sapiens) (UniProt Q99828). Nature of the test: Primary qHTS for Identification of Calcium Integrin Binding Protein 1 (CIB1) Competitor (AID 1508620).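 As to activity change, negative = inhibition: GST tagged CIB1 binding a fluorescein labelled alphaIIb integrin peptide tracer; top concentration of the series differs between compounds.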 The following applies: CIB1-GST / FITC-alphaIIb peptide fluorescence polarization; series mostly up to 114 µM; activity change, negative = inhibition: at the top concentration. The method in brief: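 Fluorescence polarization competition: CIB1-GST (1 uM final) preincubated with compound 15 min at room temperature, then FITC-labeled alphaIIb peptide (100 nM final) added for another 15 min. Polarization read at Ex 480/Em 540.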
Sequence of Calcium and integrin-binding protein 1 (Homo sapiens) (Q99828 whole entry, looked up): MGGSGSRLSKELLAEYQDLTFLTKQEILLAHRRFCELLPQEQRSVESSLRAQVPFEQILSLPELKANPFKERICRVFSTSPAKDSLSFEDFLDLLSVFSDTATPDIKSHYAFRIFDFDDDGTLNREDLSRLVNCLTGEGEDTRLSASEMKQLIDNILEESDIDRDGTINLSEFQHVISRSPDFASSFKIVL
(In qHTS, concentration-response curves come from the screen itself.)
For the compound `O=C(OC[C@H]1O[C@@H](Oc2ccc(O)cc2CO)[C@H](O)[C@@H](O)[C@@H]1O)c1ccccc1`, the “activity change, negative = inhibition” value is 1.22% [at 57.7 µM].

For the compound `CC(=O)O[C@@H]1[C@@H](O)[C@H]2O[C@@H]3C=C(C)[C@@H](O)C[C@]3(CO)[C@]1(C)[C@]21CO1`, the “activity change, negative = inhibition” value was -1.38% [at 57.7 µM].

As to `COc1cc2c(c(OC)c1OC)-c1ccc(SC)c(=O)cc1[C@@H](NC(C)=O)CC2`, the “activity change, negative = inhibition” value was -7.11%.

As to `CC(C)(NC(=O)[C@@H](N)Cc1ccc(O)cc1)C(=O)N[C@@H](Cc1cc2ccccc2[nH]1)C(=O)N[C@@H](Cc1ccccc1)C(=O)O` (H-Y[Aib][Ala(indol-2-yl)]F-OH), the “activity change, negative = inhibition” value is 3.77% [at 30.2 µM].

As to `C=C1[C@@H](C)[C@H]2[C@H](Cc3ccccc3)NC(=O)[C@]23[C@H](OC(C)=O)/C=C/[C@](C)(O)C(=O)[C@@H](C)C/C=C/[C@H]3[C@@H]1O`, the “activity change, negative = inhibition” value was 1.66%.

Turning to `COc1ccc2c3c([nH]c2c1)C(C=C(C)C)N1C(=O)C2CCCN2C(=O)C1C3` (stereo not drawn), the “activity change, negative = inhibition” value is 3.03% [at 57.7 µM].

`C[C@@H]1C[C@@H](O)[C@]2(O)O[C@@H]3C[C@@]4(C=O)C(CC[C@@H]5C4CC[C@]4(C)[C@@](O)(C6=CC(=O)OC6)CC[C@]54O)C[C@H]3OC2O1` (stereo partly drawn): the “activity change, negative = inhibition” value is -4.68% [at 57.7 µM].

For the compound `CC(=O)OC[C@]12C[C@H](OC(=O)CC(C)C)C(C)=C[C@H]1O[C@@H]1[C@H](O)[C@@H](OC(C)=O)[C@@]2(C)[C@@]12CO2`, the “activity change, negative = inhibition” value was 1.1% [at 57.7 µM].

`CN[C@@H]1C[C@H]2O[C@@](C)([C@@H]1OC)n1c3ccccc3c3c4c(c5c6ccccc6n2c5c31)C(=O)NC4`: the “activity change, negative = inhibition” value was -13.2%.

`CC(=O)OC[C@]12C[C@H](OC(=O)CC(C)C)C(C)=C[C@H]1O[C@@H]1[C@H](O)[C@@H](O)[C@@]2(C)[C@]12CO2`: the “activity change, negative = inhibition” value is 5.04% [at 57.7 µM].

`CC(=O)OC[C@]12C[C@H](OC(=O)CC(C)C)C(C)=C[C@H]1O[C@@H]1[C@H](O)C[C@@]2(C)[C@]12CO2`: the “activity change, negative = inhibition” value is 0.521% [at 57.7 µM].

`COC1CC(O[C@H]2CC[C@]3(C)C4CC[C@]5(C)[C@@H](C6=CC(=O)OC6)[C@@H](OC(C)=O)C[C@]5(O)C4CC[C@@H]3C2)OC(C)C1O[C@@H]1O[C@H](CO)[C@@H](O)[C@H](O)[C@H]1O` (stereo partly drawn): the “activity change, negative = inhibition” value is 2.06% [at 30.2 µM].

With `Cc1c(Cl)c(OCC(=O)N2CCN(C)CC2)nc2sc(C(=O)NC3CC3)c(N)c12`, the “activity change, negative = inhibition” value is 0.0262%.

As to `CO[C@H]1[C@H](O)[C@H](O[C@H]2CC[C@]3(C=O)C4CC[C@]5(C)[C@H](C6=CC(=O)OC6)CC[C@]5(O)C4CC[C@@H]3C2)O[C@@H](C)[C@@H]1O` (stereo partly drawn), the “activity change, negative = inhibition” value was 0.46% [at 57.7 µM].

`C[C@H]1O[C@@H](O[C@H]2CC[C@]3(C=O)C4CC[C@]5(C)[C@@H](C6=CC(=O)OC6)CC[C@]5(O)[C@@H]4CC[C@]3(O)C2)C[C@@H](O)[C@@H]1O` (stereo partly drawn): the “activity change, negative = inhibition” value is -0.928% [at 57.7 µM].

Take `COC1CC(O[C@H]2CC[C@]3(C=O)C4CC[C@]5(C)[C@@H](C6=CC(=O)OC6)CC[C@]5(O)[C@@H]4CC[C@@H]3C2)OC(C)C1O[C@@H]1O[C@H](CO)[C@@H](O[C@@H]2O[C@H](CO)[C@@H](O)[C@H](O)[C@H]2O)[C@H](O)[C@H]1O` (stereo partly drawn): the “activity change, negative = inhibition” value was -4.28% [at 30.2 µM].

As to `C[C@]12CC[C@H](O)C[C@H]1CC[C@@H]1[C@@H]2[C@H](O)C[C@]2(C)[C@@H](c3ccc(=O)oc3)CC[C@]12O`, the “activity change, negative = inhibition” value is 3.82%.

With `C[C@H]1O[C@@H](O[C@H]2CC[C@]3(CO)C4CC[C@]5(C)[C@@H](C6=CC(=O)OC6)CC[C@]5(O)[C@@H]4CC[C@H]3C2)[C@H](O)[C@H](O)[C@@H]1O[C@@H]1O[C@H](CO)[C@@H](O)[C@H](O)[C@H]1O` (stereo partly drawn), the “activity change, negative = inhibition” value is 3.22% [at 30.2 µM].

For the compound `CC1=C[C@H]2O[C@@H]3[C@H](O)[C@@H](O)[C@](C)([C@@]2(CO)C[C@@H]1O)[C@]31CO1`, the “activity change, negative = inhibition” value is 1.73%.

Regarding `C[C@H]1O[C@@H](n2cnc3c(N)ncnc32)C[C@@H]1O`, the “activity change, negative = inhibition” value is 2.99%.

Regarding `OCc1nnc2n1-c1ccc(Cl)cc1C(c1ccccc1Cl)=NC2`, the “activity change, negative = inhibition” value is -2.77%.

`CO[C@@H]1C[C@H](O[C@H]2CC[C@@]3(C)C(CCC4C3CC[C@]3(C)[C@@H](C5=CC(=O)OC5)[C@@H](OC(C)=O)CC43O)C2)O[C@H](C)[C@@H]1O[C@H]1O[C@H](CO[C@@H]2O[C@H](CO)[C@@H](O)[C@H](O)[C@H]2O)[C@@H](O)[C@H](O)[C@H]1O` (stereo partly drawn): the “activity change, negative = inhibition” value is -1.72% [at 30.2 µM].

On to `CC[C@@]1(O)C(=O)OCc2c1cc1n(c2=O)Cc2cc3c(OC)cccc3nc2-1`, for which the “activity change, negative = inhibition” value was -15.2% [at 57.7 µM].

On to `CC1=CC2OC3[C@H](O)C[C@@](C)([C@]34CO4)[C@@]2(CO)[C@H](O)C1=O` (stereo partly drawn), for which the “activity change, negative = inhibition” value is -2.06%.

Consider `CC(=O)O[C@H]1CC[C@@]2(CI)C(=CC[C@@H]3[C@@H]2CC[C@]2(C)C(=O)CC[C@@H]32)C1`, for which the “activity change, negative = inhibition” value is 9.9%.

Consider `C=C1[C@@H](C)[C@H]2[C@H](Cc3ccccc3)NC(=O)[C@]23OC(=O)/C=C/C(=O)CCC[C@@H](C)C/C=C/[C@H]3[C@@H]1O`, for which the Potency is 20 µM (active).

Take `C[C@H](CCC(=O)O)C[C@H](C)C[C@H](C)C(=O)/C=C(\O)[C@H](C)C[C@H](C)C/C=C/[C@@H](C)[C@@H](O)[C@@H](C)[C@@H](O)C[C@@H]1CC[C@@](C)([C@H]2CC[C@@](C)([C@@H](C)O)O2)O1`: the “activity change, negative = inhibition” value is -7.21% [at 57.7 µM].

Consider `CN(C)c1cc2c(cc1Sc1nc3c(N)nccc3n1CCNCC(C)(C)C)OCO2`, for which the “activity change, negative = inhibition” value was -8.38%.

On to `C[C@H]1C/C=C/[C@H]2[C@@H]3O[C@]3(C)[C@@H](C)[C@H]3[C@H](Cc4ccccc4)NC(=O)[C@]32OC(=O)O/C=C/[C@@](C)(O)C1=O`, for which the “activity change, negative = inhibition” value was 11% [at 57.7 µM].

With `CC(=O)O[C@H]1CN2CCC1CC2`, the “activity change, negative = inhibition” value was 1.96%.

Take `CC(=O)OC[C@]12C[C@H](O)C(C)=C[C@H]1O[C@@H]1[C@H](O)[C@@H](OC(C)=O)[C@@]2(C)[C@]12CO2`: the “activity change, negative = inhibition” value was -2.75% [at 57.7 µM].

For the compound `CC1=CC(=O)[C@@H](O)[C@]2(C)C3[C@@H](O)[C@@H]4OC(=O)[C@@H]([C@H]4C)[C@]3(C)C(=O)C[C@@H]12` (stereo partly drawn), the “activity change, negative = inhibition” value is 5.72% [at 57.7 µM].

With `N#Cc1cn([C@@H]2O[C@H](CO)[C@H](O)[C@@H]2O)c2ncnc(N)c12`, the “activity change, negative = inhibition” value is -3.18%.

(Values after PubChem BioAssay (NCATS).)
